Results: ChEMBL document CHEMBL4513216, “Probing the Open Global Health Chemical Diversity Library for Multistage-Active Starting Points for Next-Generation Antimalarials” (ACS Infect Dis, 2020)
Among all 69,000 compounds or so, about 8,600 (12%) showed an effect of 50% or more. The full list was thinned out, with strong results kept by preference.

These molecules were tested on Plasmodium berghei (assay: Screen against P. berghei liver stage (PbLuc), transformed with Luciferase, at 10uM). Conditions: tested at 10 uM.
Type: functional, HepG2

| Compound | INHIBITION [%] |
| --- | --- |
| Cc1cnn(CC2CCCCN2CCS(C)(=O)=O)c1 (stereo not given) | 17.4 |
| COc1cc(NC(=O)N(C)CCC2CC2)ncn1 | 4.82 |
| Cc1noc(C)c1-c1cccc(C2CCN(S(=O)(=O)N(C)C)CC2)n1 | 32.4 |
| Cc1cc(C)n(CC2CN(Cc3cc(C)on3)CCO2)n1 (stereo not given) | 16 |
| O=S(=O)(NC1CCC12CCN(CC1CC1)CC2)c1ccccc1 (stereo not given) | 26 |
| CC(C)NC(=O)Nc1ccc(CNCc2cccc(OC(F)F)c2)cc1 | 38.6 |
| CC(=O)c1ccc(C(=O)NCc2cccnc2N2CCCC(O)C2)s1 (stereo not given) | 69.7 |
| COCC(=O)NCc1cc(=O)n2c(n1)CN(Cc1nccs1)CCC2 | 44.8 |
| CCNC(=O)N1CCC(OC)c2ccccc2N(CC(=O)NC)C(=O)C1 (stereo not given) | 35.1 |
| COc1c(CNCCNC(=O)c2cccc(C)c2)c(C)nn1C | 33.8 |
| Fc1cnc(N2CCCC3(COCCN(c4nccs4)C3)C2)nc1 (stereo not given) | 29.4 |
| CN(CC1(CO)CCCC1)c1nc2c(c(=O)[nH]1)Cc1ccccc1OC2 | 71.2 |
| Cc1nccn1-c1ncccc1NC(=O)CCOCC(C)C | 4.66 |
| COCCNc1nc(C2CCCC2)nc2c1CCNCC2 | -39.9 |
| O=C(CCN1CCCC1c1cccc2c1OCCO2)N1CCOCC1 (stereo not given) | 57.7 |
| O=C(Nc1ccccc1C(=O)NCCCN1CCOCC1)c1ccco1 | 51 |
| Cc1cc(NC(=O)C(C)N2CCN(c3ccccc3F)CC2)no1 (stereo not given) | 8.38 |
| CCn1cnnc1CNS(=O)(=O)N1CCCC1c1ccc(C)o1 (stereo not given) | 2.79 |
| Cc1ccccc1S(=O)(=O)N[C@@H]1CC[C@@H](N2CCNC(=O)C2)[C@@H]1O | 6.65 |
| CC(NC(=O)c1cc(-c2cccc(Cl)c2)no1)C(=O)N1CCCC1 (stereo not given) | 86.9 |
| c1cncc(OCCCNC2COc3ccccc3C2)c1 (stereo not given) | 38.5 |
| CCCC(=O)Nc1cc(C(=O)NC(C)Cc2ccncc2)ccc1C (stereo not given) | 57.5 |

| Compound | INHIBITION [%] |
| --- | --- |
| N#Cc1nc(COc2ccc3c(c2)OCO3)oc1NC1CC1 | 47.1 |
| O=C(NCc1ccccc1)N1CCC2(CC(=O)N(c3ccccc3)C2)C1 (stereo not given) | -14.7 |
| CN(C)CCOCc1cncc2c1CCN(C1CCOC1)C2 (stereo not given) | -2.27 |
| Cc1ccc(C(=O)Nc2cc(C(N)=O)ccc2N2CCCCC2)cc1F | 69.3 |
| CC(C)n1ncc2c1NC(=O)CC21C(=O)Nc2c(Cl)cccc21 (stereo not given) | -75.8 |
| Cc1cc(CN2C[C@@H]3CCCO[C@@H]3[C@H](N(C)C(C)C)C2)no1 | 71.6 |
| CC1=Nc2c(c(=O)[nH]n2C(C)C)C(c2ccccc2)S1 (stereo not given) | 7.11 |
| Cc1ccoc1C(=O)N1CC[C@@H]2CN(C3CCOCC3)CCO[C@@H]2C1 | 4.98 |
| CN1CC(=O)N(c2cccc(F)c2)CC12CCN(Cc1cncn1C)C2 (stereo not given) | -15.7 |
| CCN(C)c1ncnc2c1CCN(C(=O)N1CCCC1)CC2 | -21.3 |
| Cc1cccc(N2Cc3c(NC4CCCC4)ncnc3N(C)CC2=O)c1 | 7.66 |
| CC(C)n1c2ccccc2c2c1cc(C(=O)NC1CC1)n2C(=O)N(C)C | 60.2 |
| CCc1nc(C)c(C(=O)NCCn2nc3ccccn3c2=O)s1 | -11 |
| CC(=O)N1CCCC1c1cccc(Cc2ccc(F)cc2)n1 (stereo not given) | 13.6 |
| CCOCCN1Cc2cnn(C)c2C(COCC)C1 (stereo not given) | 42.7 |
| Cc1ncc(CN(C)C2CCCN(c3cccnn3)C2)s1 (stereo not given) | 58.3 |
| CN1CC(=O)N(c2cnn(C)c2)CC12CCN(CC1CC1)C2 (stereo not given) | 30.3 |
| Cc1csc(N2CCN(CC(=O)Nc3cc(C)nn3C)CC2C)n1 (stereo not given) | 12.96 |
| Cc1c(NC(=O)N(C)CCn2cnnc2)cccc1OC1CCCC1 | 13.3 |
| CC(Cn1ccnc1)NC(=O)NCCc1cccs1 (stereo not given) | -17.08 |
| CN1CCN(C(=O)c2ccccc2)CC(Cc2cc(N(C)C)ncn2)C1 (stereo not given) | 21.1 |
| CC(c1nc(C(C)(C)C)no1)N1CCN(c2ccc(C#N)cn2)CC1 (stereo not given) | 23.9 |

| Compound | INHIBITION [%] |
| --- | --- |
| Cn1cnnc1S(=O)(=O)Cc1cc(Cl)c2c(c1)OCCO2 | 63.8 |
| Cc1cccc(O[C@H]2COCCN(Cc3sc(C)nc3C)C2)n1 | -60.9 |
| O=C1CSC(c2ccc(Cl)cc2Cl)c2c(n(C3CCOCC3)[nH]c2=O)N1 (stereo not given) | 54.5 |
| N#Cc1ccccc1C(=O)N1C[C@@H]2CC[C@H]1CN(c1ncccn1)C2 | 12.9 |
| Cc1nc(C(C)C)sc1C(=O)NCCn1ccnc1 | 29.8 |
| Cc1cccc(CS(=O)(=O)CC(O)Cn2cccn2)c1 (stereo not given) | 15.5 |
| CCc1cccc(N2CCC(NC(=O)c3ccco3)CC2)c1 | 91.4 |
| OCC1CCCN1c1cc(NCCNc2ccccn2)ncn1 (stereo not given) | 7.12 |
| Cc1oncc1C(=O)NCc1cc(=O)n2c(n1)CN(CC1CC1)CCC2 | 36.4 |
| CCOCC1CN(C)Cc2cnn(CC3CCCC3)c21 (stereo not given) | 36.8 |
| Cc1nccn1-c1nccnc1C1CCCN(C)C1 (stereo not given) | 34.55 |
| CSc1ccc(CN2C[C@@H]3CC[C@@](O)(c4ccc(C)cn4)[C@@H]3C2)cc1 | 75.3 |
| CC(C)(CN1C[C@H](Nc2ncccn2)[C@@H](C2CC2)C1)N1CCOCC1 | 2.15 |
| Cc1cnn(CC(=O)N2CCC(Nc3ccc(C)nn3)CC2)c1 | 39.95 |
| Cn1ncc(C(=O)N2CCN(S(C)(=O)=O)CC2)c1Cl | -10.95 |
| CC(=O)N1CCC(c2nccnc2Nc2cnccn2)CC1 | -21.6 |
| O=C([C@@H]1COC[C@H]2CN(C3CCOCC3)C[C@H]21)N1CCCCO1 | -3.1 |
| CCSc1ccccc1C(=O)NCCn1nc(-n2cncn2)ccc1=O | 16.5 |
| Nc1nc2c(c(N3CCC(CCn4cccn4)CC3)n1)CCNCC2 | 31.4 |
| O=S(=O)(c1cccs1)N1CC[C@H](O)[C@@H]1Cc1ccncc1 | 28.4 |
| NCCO[C@H]1C[C@@H](O)C12CCN(C(=O)CCOc1ccccc1)CC2 | 5.67 |
